Experimental data from ChEMBL document CHEMBL3433997, “St. Jude Leishmania screening dataset” (2016).

Key:
Format in all cases: functional
[1] = target: Solute carrier family 2, facilitated glucose transporter member 1 (Homo sapiens) (UniProt P11166); experiment: ST_JUDE_LEISH: Cytotoxicity at 2uM final concentration against transgenic Leishmania Mexicana promastigotes LmGLUT1 that are glucose transport deficient and complemented with the human glucose transporter GLUT1. Activity is measured by DNA content using SYBR green in vitro
Sequence of Solute carrier family 2, facilitated glucose transporter member 1 (Homo sapiens) (P11166 whole entry): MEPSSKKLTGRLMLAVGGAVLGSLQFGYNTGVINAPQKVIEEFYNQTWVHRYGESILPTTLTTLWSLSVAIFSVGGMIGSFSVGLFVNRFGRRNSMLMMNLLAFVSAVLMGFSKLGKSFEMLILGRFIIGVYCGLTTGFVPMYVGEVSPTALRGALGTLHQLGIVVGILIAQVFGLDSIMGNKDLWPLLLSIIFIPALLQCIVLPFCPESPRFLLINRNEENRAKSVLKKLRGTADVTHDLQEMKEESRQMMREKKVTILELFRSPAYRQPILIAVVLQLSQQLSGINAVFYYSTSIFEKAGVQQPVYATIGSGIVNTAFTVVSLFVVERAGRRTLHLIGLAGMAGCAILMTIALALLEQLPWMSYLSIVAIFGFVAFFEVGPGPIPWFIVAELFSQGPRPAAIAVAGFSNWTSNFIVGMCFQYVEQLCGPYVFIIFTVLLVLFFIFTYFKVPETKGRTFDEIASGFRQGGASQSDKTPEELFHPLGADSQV

[2] = target: Hexose transporter 1 (Plasmodium falciparum) (UniProt O97467); experiment: ST_JUDE_LEISH: Cytotoxicity at 2uM final concentration against transgenic Leishmania Mexicana promastigotes LmPfHT that are glucose transport deficient and complemented with the Plasmodium falciparum hexose transporter. Activity is measured by DNA content using SYBR green in vitro
[3] = target: Glucose transporter (Leishmania mexicana) (UniProt O61059); experiment: ST_JUDE_LEISH: Cytotoxicity at 2uM final concentration against transgenic Leishmania Mexicana promastigotes LmGT2 that are glucose transport deficient and complemented with the L. Mexicana glucose transporter 2. Activity is measured by DNA content using SYBR green in vitro

Compound	inhibition [1] [%]	inhibition [2] [%]	inhibition [3] [%]
COc1ccc(CNC2CCN(C)CC2)cc1-c1ccc(S(=O)(=O)NCCc2ccccn2)s1	-2.94	-0.03	0.29
O=C(Cc1ccccc1)NC(CCN1CCC(O)(c2cccc(C(F)(F)F)c2)CC1)c1ccc(Cl)c(Cl)c1 (stereo unspecified)	4.97	1.61	0.53
O=C(Nc1cccc(CN2CCCN(Cc3ccc(O)cc3)CC2)c1)c1cccc(Cl)c1	12.2	13.4	11.7
CN(C)Cc1ccc(-c2ccc(NC(=O)c3ccc4c(=O)n(Cc5ccoc5)cnc4c3)cc2)cc1	1.36	1.35	-0.37
Clc1ccc(OCc2ccccc2)c(Cc2ccc(-c3nc4cnccc4[nH]3)o2)c1	0.59	2.01	0.25
CS(=O)(=O)Cc1ccc(Nc2nccc(-c3c(-c4cccc(NC(=O)c5c(F)cccc5F)c4)nn4ccccc34)n2)cc1	38.6	18.8	9.09
Cc1cccc(C(O)CNc2ccnc(Nc3cccc(-c4csc(C)n4)c3)n2)c1 (stereo unspecified)	3.68	4.04	2.54
COc1cccc(CNC(=O)c2cccc(-c3ccc(CN4CCC(N5CCCC5)CC4)cc3)n2)c1	7.47	5.46	8.7
CC(C)Cn1c(Sc2ccc(C#N)c([N+](=O)[O-])c2)nnc1-c1ccccc1Cl	3.45	4.02	-0.31
Nc1nc(N)c2c(ccc3c2ccn3C2C=CCCC2)n1 (stereo unspecified)	56.1	71.8	34.4
O=C(Nc1cncc(NC(=O)c2ccc(Cl)c(Cl)c2)c1)c1ccc(Cl)c(Cl)c1	2.62	2.96	-0.68
CCN(CCCN1CCCCC1)c1cc(C)nc(Nc2cc(C(F)(F)F)ccc2C)n1	-1.35	0.37	0
O=S(=O)(Nc1ccc(CCN2CCC(N3CCCCC3)CC2)cc1)c1ccc2ccccc2c1	4.91	11.2	4.79
N#Cc1cccc(C(O)CN(Cc2ccccc2)Cc2ccccc2)c1 (stereo unspecified)	1.37	1.53	2.04
COc1ccc(Nc2cc(C)nc(NCc3ccc4c(c3)OCO4)n2)cc1	5.82	4.09	1.69
CC(C)Cc1ccc(N2CCN(CCCCNC(=O)c3ccc(NC(=O)c4ccc(Cl)c(Cl)c4)cc3)CC2)cc1	1.28	1.46	0.21

Compound	inhibition [1] [%]	inhibition [2] [%]	inhibition [3] [%]
CCN1CCN(c2cc(C)c3cc(NC(=O)c4cccc(Cl)c4)ccc3n2)CC1	7.2	9.24	8.84
CCCCCCCN1CC[C@@H](CCCc2ccnc3ccc(OC)cc23)[C@@H](CCN)C1	3.03	2.34	0.84
COc1ccc(C(=O)CCC(=O)N(Cc2ccc(-c3ccc(CNCCc4ccc(S(C)(=O)=O)cc4)cn3)cc2)C(C)CN(C)C)cc1F (stereo unspecified)	3.43	3.18	2.85
CCC1CN2CCc3c([nH]c4ccccc34)C2CC1CC1NCCc2cc(OC)c(OC)cc21 (stereo unspecified)	1.68	4.6	0.99
N#Cc1cc(N(CCCOc2cccc(OC(F)(F)F)c2)Cc2ccccc2C(F)(F)F)ccc1C(F)(F)F	-0.77	-0.39	0.94
CCCCCCCN1CC[C@@H](CCCc2ccnc3ccc(OCCN4CCNCC4)cc23)[C@@H](CC)C1	5.11	4.74	0.64
N#Cc1ccc(C(=O)Nc2cccc(-c3ccc(CN4CCCC4)cc3)c2)cc1	11.4	9.72	9.04
CC(C)CCN1CCCN(Cc2cccc(NC(=O)c3cc4ccccc4s3)c2)CC1	-0.92	0.43	2.29
CCOc1ccc(C(=O)Nc2cc(Cl)ccc2O)cc1Cl	-1.03	0.11	-1.5
COc1ccccc1CNC(=O)c1nn(-c2ccc(Cl)cc2)c(=O)c2ccccc12	4.66	4.83	3.54
COc1ccc(CNC2Cc3ccccc3C2)cc1-c1ccc(S(=O)(=O)NCCN2CCCC2)cc1	3.15	1.44	-2.73
Cc1cc(N[C@@H](Cc2ccccc2)C(=O)Nc2ccccc2)nc(Nc2ccccc2)n1	5.97	5.91	-0.05
Cc1cccc(NC(=O)N(Cc2cc3cc(C)cc(C)c3[nH]c2=O)C2CC2)c1	9.62	10.1	6.55
CC(C)(C)COC(=O)c1ccc(NC(=O)N[C@@H](Cc2ccc(O)cc2)C(=O)NC2CCN(Cc3ccc(O)cc3)C2)cc1 (stereo partly specified)	-2.22	-2.38	-0.79
CC(=O)Nc1ccc(NC(=O)c2cc(-c3ccc(C)cc3O)n[nH]2)cc1	-0.23	7.7	0.4
CC(C)CCN1C(=O)C(NC(=O)Oc2ccccc2)C(=O)N(CC23CC4CC(CC(C4)C2)C3)c2ccccc21 (stereo unspecified)	-1.21	-2.53	-2.02
